Assay in all cases: NCI-60 one-dose screen, 48 h (100 = growth as untreated, 0 = no growth, -100 = all killed)
Common to all, as to conditions: 10 µM unless noted

For experiment [1], the system named is NCI-H23 lung.
Experiment [2] deals with NCI-H226 lung.
Experiment [3] concerns NCI-H322M lung.
The subject of experiment [4] is NCI-H460 lung.
The subject of experiment [5] is NCI-H522 lung.
In experiment [6] the test system is A549/ATCC NSCLC.
Experiment [7] concerns 786-0 renal.
Experiment [8] has as its system COLO 205 colon.
Experiment [9] deals with DU-145 prostate.
Experiment [10] has as its system K-562 leukemia.
The test system of experiment [11] is MALME-3M melanoma.
The test system of experiment [12] is MDA-MB-231 breast.
Experiment [13] relates to RXF 393 renal.
The subject of experiment [14] is SF-268 CNS.
In experiment [15] the test system is SF-539 CNS.
The subject of experiment [16] is UACC-257 melanoma.
Experiment [17] concerns M14 melanoma.
Experiment [18] concerns HCT-15 colon.
Experiment [19] has as its system SF-295 CNS.

The source of these data is PubChem BioAssay (NCI).

The panel holds about 83,000 compounds, 20% with a hit somewhere; the sample as a whole holds those more often.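 Values shown are percent growth following 48 h exposure of cells in 96-well plates to a single concentration of compound; below 10 was considered active.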 Values without a mark were called inactive. Active and inactive are the calls of the source.

Turning to `COc1ccc(-c2cnnn2-c2cc(OC)c3c(c2)OCO3)cc1`, the growth in experiment [1] is 26.6%; in experiment [2], 88.4%; in experiment [3], 42.8%; in [4] it was 11.2%; in experiment [5] it was -45.2% (active); in experiment [6], 18.3%. Besides, the growth is 42.3% in experiment [7]; -80.4% (active) in experiment [8]; 12.8% in experiment [9]; 0.651% (active) in [10]; 34.4% in experiment [11]; 4.19% (active) in experiment [12]. The growth in experiment [13] is 10%; in experiment [14], 29.9%; in experiment [15], -15.2% (active); in experiment [16], 59.7%; in [17], 10.6%; in experiment [18], 14.8%.

For `Cc1cc(NC(=O)Nc2cc(Cl)ccc2C)no1`, the growth in [1] is 88.3%; in [2], 105%; in experiment [3] it was 146%; in experiment [4], 102%; in experiment [5], 103%; in experiment [6] it was 108%. For the same compound, the growth is 102% in [7]; 143% in experiment [8]; 111% in [9]; 80.8% in [10]; 191% in experiment [11]; 100% in [12]. Besides, the growth is 126% in [13]; 100% in experiment [14]; 112% in experiment [19]; 94.1% in [15]; 115% in experiment [16]; 109% in [17]. The growth in experiment [18] is 100%.

Take `Cc1cc2c(cc1C)Nc1sc(NC(=O)CN3CCN(C)CC3)nc1C(=O)N2`: the growth in experiment [1] was 102%; in experiment [2] it was 105%; in experiment [3], 105%; in experiment [4], 101%; in experiment [5], 86.3%; in experiment [6] it was 100%. For the same compound, the growth in experiment [7] is 98.9%; in experiment [8], 112%; in experiment [9], 108%; in [10], 81.7%; in experiment [11] it was 109%; in [12], 114%. Besides, the growth in experiment [14] is 103%; in [19], 109%; in [15] it was 107%; in experiment [16], 109%; in experiment [17], 103%; in [18], 101%.

On to `COc1ccc(Cn2c(NCCCN(C)C)nc(=O)n(Cc3ccc(F)cc3)c2=O)cc1`, for which the growth is 103% in experiment [1]; 90.7% in experiment [2]; 83% in experiment [3]; 108% in experiment [4]; 95% in [5]; 110% in experiment [6]. The growth in [7] was 89.3%; in experiment [8], 94.8%; in experiment [9], 99.4%; in experiment [10], 87.9%; in [11], 87.9%; in [12], 81.4%. For the same compound, the growth in experiment [13] is 83.7%; in experiment [14] it was 83.7%; in experiment [19] it was 96.2%; in experiment [15], 108%; in experiment [16] it was 92.4%; in experiment [17] it was 97.9%. For the same compound, in experiment [18], the growth was 107%.

For `COc1cc2c(c(OC)c1OC)-c1ccc(NN(C(=O)c3ccccc3)C(=O)c3ccccc3)c(=O)cc1[C@@H](NC(C)=O)CC2` (tested in a mixture with another compound), the growth is 26.9% in experiment [1]; 73.3% in experiment [2]; 17.8% in experiment [3]; 17.9% in experiment [4]; -8.35% (active) in experiment [5]; 56.6% in [6]. In addition, the growth in [7] was 31.4%; in [9], 3.42% (active); in experiment [11] it was 39.4%; in experiment [12], 51.2%; in experiment [13], 38.5%; in experiment [14], 48.9%. Moreover, the growth is -30.7% (active) in [19]; 15.4% in experiment [15]; 58.4% in [16]; 4.01% (active) in experiment [17]; 48.8% in experiment [18].

Take `CN(C)c1ccc(/C=C\c2ccnc3ccccc23)cc1`: the growth is 13.1% in experiment [1]; 39% in experiment [2]; 90.6% in experiment [3]; 86.9% in experiment [4]; -7.89% (active) in experiment [5]; 65.1% in experiment [7]. In addition, the growth in experiment [8] is 81.2%; in experiment [9], 85.1%; in experiment [10], 26.8%; in experiment [11] it was 84.8%; in experiment [12], 70.3%; in experiment [14], 92.1%. Further, the growth in experiment [19] was 61.6%; in [15] it was 78.3%; in experiment [16], 80.9%; in [17] it was 83.9%; in experiment [18], 58.5%.

On to `CCOC(=O)C1=NN(c2ccc(Cl)cc2)C2C3N(c4ccc(Cl)cc4)N=C(C(=O)OCC)N3c3ccccc3N12` (configuration not stated), for which the growth is 87% in experiment [1]; 107% in experiment [2]; 98.5% in experiment [3]; 106% in [4]; 88.7% in experiment [5]; 99% in [6]. In addition, the growth is 95.6% in experiment [7]; 128% in experiment [8]; 118% in experiment [9]; 70.7% in experiment [10]; 132% in experiment [11]; 103% in [12]. The growth in experiment [13] was 106%; in experiment [14] it was 102%; in [15] it was 116%; in experiment [16] it was 119%; in [17] it was 102%; in experiment [18] it was 121%.

Regarding `Cc1ccc(NC(=O)CSc2nnc3n(Cc4ccccc4)c(=O)c4c(C)c(C(N)=O)sc4n23)cc1`, the growth in experiment [1] is 78.4%; in experiment [2] it was 28.9%; in [3], 46.2%; in experiment [4], -40.9% (active); in [5], 31.5%; in experiment [6], 77.7%. Further, the growth in [7] is 16.9%; in experiment [9], 39%; in [11] it was 11.4%; in experiment [12], -6.14% (active); in experiment [13] it was 79.9%; in experiment [14], 55.8%. The growth in [19] is 53%; in experiment [16], 56.4%; in experiment [17], 60.5%; in experiment [18] it was 84.4%.
